# According to PubChem BioAssay (NCI):
# About 83,000 compounds went through this panel and 20% of them were active in at least one assay; those are over-represented in the sample as a whole.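 96-well plates, one dose, 48 hours. Percent growth reported; active if below 10.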 A number with no mark means an inactive call.
# Test system: OVCAR-8 ovarian
# Assay: NCI-60 one-dose screen, 48 h (100 = growth as untreated, 0 = no growth, -100 = all killed)
# Settings: 10 µM
row,SMILES,growth [%]
1,Nc1nc(N)c2cc(S(=O)(=O)c3cccc(C(F)(F)F)c3)ccc2n1,40.7
2,CCN(CC)C(=O)/C=C(/C)c1ccccc1,105
3,CCC(O)CC(CC)CO (stereo not given),104
4,COc1ccc(OC)c(/C=C2\CCc3ccccc3C2=O)c1,65.4
5,O=C(O)CCCCNC(=O)c1ccccc1,108
6,C/C(=N/NC(N)=O)c1ccco1,106
7,Cc1ccc(CCCC(=O)O)c(C)c1,97.4
8,CC(=O)OCC1OC(OC2=C(CC=C(C)C)C(=O)c3ccccc3C2=O)C(OC(C)=O)C(OC(C)=O)C1OC(C)=O (stereo not given),53.6
9,C=CC(O)CCC (stereo not given),101
10,COc1cc(C(=O)NC(=S)Nc2ccc3ccccc3c2)cc(OC)c1OC,104
11,CCN1C(=O)/C(=C/C=C/N(C)c2ccccc2)SC1=S,69.2
12,O=[N+]([O-])c1cccc(C(F)(F)F)c1,106
13,CCOc1ccc(/C=N/N=C(N)N)cc1OCC,106
14,CCc1ccc(/C(C#N)=C/C=C/c2ccccc2)cc1,34.3
15,COC(=O)c1ccc(NC(=O)CCl)cc1,85.5
16,CCn1c(=O)n(C)c2c(=O)n(C)c(=O)n(C)c21,101
17,COCCCC/C(=N\OCCN)c1ccc(C(F)(F)F)cc1,102
18,O=[N+]([O-])c1cccc2nsnc12,93.4
19,CC(=O)c1ccc(C(C)(C)C)cc1,98.3
20,COc1ccc(NC(=O)CCl)cc1,80.8
